CHX counter: counter-screen for Shiga toxin inhibitors: cycloheximide protein synthesis inhibition. cell reporter, cycloheximide protein synthesis inhibition counterscreen. max response, %. hit rate 12% among 300,000. AID 2314; in the data active = max response mostly above about 13%, no sharp cut-off; inactive = mostly below about 14%; note: read at 38.3 µM for the half of the compounds with a filed dose; 0% is about no effect
Shiga inhibitor: Shiga toxin inhibition; Vero cells, Shiga toxin protein synthesis inhibition reporter; inhibition, % at 38.7 µM; hit rate 9.2% among 290,000; AID 2315; in the data active = inhibition mostly above about 28%, no sharp cut-off; inactive = mostly below about 43%; note: 0% is about no effect
MARV entry inh: Marburg virus entry inhibition | AID 540276 | Marburg virus pseudotyped entry inhibition, cell reporter | Potency, µM (titrated, usually from 37.8 µM), without a hit: at the highest dose activity change, negative = inhibition, most hits filed as inhibitors | hit rate 1.8% among 300,000; calls by dose curve; tested in HEK293 cells; note: potency is the fitted concentration of half-maximal effect; % is set by controls: 0 for no effect and ±100 for the full control effect
LASV entry inh: Lassa virus entry inhibition; Lassa virus pseudotype entry inhibition, cell reporter; Potency, µM (titrated, usually from 37.9 µM), without a hit: at the highest dose activity change, negative = inhibition, actives largely listed as inhibitors; hit rate 1.2% among 300,000; calls by dose curve; tested in HEK293 cells; note: potency is the fitted concentration of half-maximal effect; % is set by controls: 0 for no effect and ±100 for the full control effect; nearly all actives have a fitted effect of over 50% in size
Active calls of the source: *; [ ] = remark or other dose. Only some compounds are listed: those with a hit (about 12% of all), similar ones and a draw of the others.

`COc1ccc(-n2nc(C(=O)NCC(=O)N3CCN(c4ccccn4)CC3)c3ccccc3c2=O)cc1Cl` gave CHX counter 27.0*, Shiga inhibitor 39.6, MARV entry inh 9.8% and LASV entry inh 12.7%.
For Cc1nc2scc(-c3ccccc3)c2c(=O)n1N the results were CHX counter -0.8, Shiga inhibitor -5.3, MARV entry inh -6.3% and LASV entry inh -3.0%.
`CC(=O)OC[C@H]1O[C@@H](ON=C2C[C@@H](O)[C@@H](O)[C@@H]3[C@H]4C(=O)N(C5CCCCC5)C(=O)[C@@H]4CC[C@@H]23)[C@H](OC(C)=O)[C@@H](OC(C)=O)[C@H]1OC(C)=O` gave MARV entry inh -25.3%[14.2 µM].
For CCOC(=O)c1c(NC(=O)c2cc(-c3ccccc3)on2)sc2c1CCCC2 the results were LASV entry inh -1.1%[46.1 µM].
Screening CCOC(=O)c1c(NC(=O)/C=C/c2ccc(OCC)c(OC)c2)sc2c1CCC2 returned MARV entry inh 9.2%[46.1 µM] and LASV entry inh 4.1%[46.1 µM].
`Cc1ccc(C(=O)NCCc2ccncc2)cc1` gave CHX counter 27.4*, Shiga inhibitor 42.0*, MARV entry inh 6.0% and LASV entry inh 8.8%.
`Cc1nnc(SCC(=O)N2N=C(c3ccc(Cl)cc3)CC2c2ccco2)[nH]c1=O` (centres undefined) gave CHX counter 18.3*, Shiga inhibitor 46.5, MARV entry inh 1.7%[46.1 µM] and LASV entry inh 12.3%.
`CCOC(=O)CNc1c(-c2ccc(OC)cc2)nc2ccc(Cl)cn12` gave CHX counter 20.4*, Shiga inhibitor 35.6*, MARV entry inh 15.2% and LASV entry inh -0.8%.
CCOC(=O)C1CCN(C(=O)c2nn(-c3ccc(OC)c(Cl)c3)c(=O)c3c2c2ccccc2n3C)CC1 was read as MARV entry inh -3.5%[46.1 µM] and LASV entry inh inconclusive.
For CC(=O)Nc1cc(C(=O)OCC(=O)c2ccc(Cl)cc2Cl)ccc1C the results were CHX counter 1.3, Shiga inhibitor 3.0, MARV entry inh 16.8% and LASV entry inh inconclusive.
`Cc1ccc(NC(=O)C2C(=O)N(CCO)C3(C)CC2c2ccccc2O3)cc1` (centres undefined) gave CHX counter 22.4*, Shiga inhibitor 32.0, MARV entry inh 13.6% and LASV entry inh inconclusive.
`CNC(=O)C(=O)NCC1OCCN1S(=O)(=O)c1ccc(OC)c(OC)c1` (centres undefined) gave CHX counter -2.6, Shiga inhibitor -13.1, MARV entry inh 16.9% and LASV entry inh 7.8%.
Screening CCOC(=O)CN1C(=O)S/C(=C/c2cc(C)n(-c3ccccn3)c2C)C1=O returned CHX counter 58.7*, Shiga inhibitor 68.9*, MARV entry inh 6.9%[46.1 µM] and LASV entry inh 1.5%.
N#Cc1c(C(F)(F)F)cc(-c2cccs2)nc1SCc1ccccc1F was read as MARV entry inh 2.0%[46.1 µM] and LASV entry inh 6.6%[46.1 µM].
O=C(NCCc1ccccc1)C(=O)Nc1ccc2c(c1)OCCO2 was read as CHX counter 27.4* and Shiga inhibitor 74.0*.
`O=C(c1ccc(Oc2ccc([N+](=O)[O-])cc2)cc1)N1CCCCCC1` gave CHX counter 11.4, Shiga inhibitor 67.6, MARV entry inh 5.62µM* and LASV entry inh inconclusive.
Screening COc1ccc2[nH]c(=O)c(CN(Cc3ccc(C)cc3)Cc3nnnn3CC3CCCO3)cc2c1 (centres undefined) returned CHX counter 40.3*, Shiga inhibitor 40.1*, MARV entry inh 0.3% and LASV entry inh -6.3%.
For N/C(=N\OC(=O)CCC1CCCC1)c1cccc([N+](=O)[O-])c1 the results were CHX counter 18.3*, Shiga inhibitor 28.3, MARV entry inh 14.5% and LASV entry inh 0.1%.
CCOC(=O)c1ccc(NC(=O)N2CCCCC2)cc1 was read as CHX counter 41.4*, Shiga inhibitor 78.5*, MARV entry inh -6.8%[46.1 µM] and LASV entry inh -26.1%.
For Cc1cc(N2Cc3ccccc3C2)ccc1C=O the results were CHX counter 19.2* and Shiga inhibitor 69.8*.
`O=C(NC(=S)Nc1ccc(Cc2ccncc2)cc1)c1ccc(F)cc1` gave CHX counter 18.0* and Shiga inhibitor 27.4.
`CCN(CC)CCN(C(=O)C1=COCCO1)c1nc2ccc(C)cc2s1` gave CHX counter 18.4*, Shiga inhibitor 34.9*, MARV entry inh inconclusive and LASV entry inh -17.6%[46.1 µM].
CCc1ccc(/C=N\n2cnnc2)cc1 was read as CHX counter 1.3, Shiga inhibitor -4.2, MARV entry inh inconclusive and LASV entry inh 8.0%[46.1 µM].
For Cc1ccc(-c2nc(NCc3ccco3)n(C(=O)c3ccco3)n2)cc1 the results were CHX counter 42.1*, Shiga inhibitor 121.6*, MARV entry inh inconclusive and LASV entry inh 12.5%.
For CCN(CC)S(=O)(=O)c1ccc(C(=O)Nc2ccc(OCC(=O)N3CCOCC3)cc2)cc1 the results were CHX counter -1.7, Shiga inhibitor -7.8, MARV entry inh -2.2% and LASV entry inh -1.9%.
`O=C(CSc1n[nH]c(-c2ccccc2Cl)n1)NCc1ccc(F)cc1` gave LASV entry inh 12.7%[46.1 µM].
For CC(C)C1Oc2ccccc2N(CC(=O)N2CCOCC2)C1=O (centres undefined) the results were CHX counter -4.3, Shiga inhibitor -4.5, MARV entry inh 5.0%[46.1 µM] and LASV entry inh 1.4%.
Screening COc1ccc(OC)c2sc(N3CCCCC3)nc12 returned CHX counter 35.9*, Shiga inhibitor 66.2*, MARV entry inh -15.5% and LASV entry inh -17.8%.
Screening Cc1c(Cl)cccc1-n1ncc(C(=O)NCCN2CCN(C)CC2)c1C1CCN(C(=O)OC(C)(C)C)CC1 returned LASV entry inh 16.9%[46.1 µM].
Screening Cc1ccc(NC(=O)CCn2c(=O)oc3ccccc32)c(C)c1 returned CHX counter 1.7, Shiga inhibitor -10.9, MARV entry inh 12.0% and LASV entry inh 1.9%.
For O=C(CCSc1nc2ccccc2o1)N1CCOCC1 the results were CHX counter 31.9*, Shiga inhibitor 55.9*, MARV entry inh inconclusive and LASV entry inh 17.6%.
`CCOc1ccc(C(=O)N/N=C(\c2ccccc2)c2ccccn2)cc1` gave CHX counter 42.3*, Shiga inhibitor 61.4*, MARV entry inh inconclusive and LASV entry inh 7.08µM*.
Screening Cc1ccc2c(c1)sc1nc(=O)n(-c3cccc(Cl)c3)c(=O)n12 returned CHX counter 19.4*, Shiga inhibitor 28.8, MARV entry inh inconclusive and LASV entry inh inconclusive.
For CCc1nn(CCCC(=O)N2CCN(c3cc(Cl)ccc3C)CC2)c(=O)c2cc3occc3n12 the results were MARV entry inh 13.4%[46.1 µM] and LASV entry inh -13.9%[46.1 µM].
For N=C1C(c2ccccc2)=C(O)CN1c1cccc(O)c1 the results were CHX counter 2.8, Shiga inhibitor 13.3, MARV entry inh 0.1%[46.1 µM] and LASV entry inh -11.9%.
Screening O=C(c1ccc(Br)o1)N1CCc2ccccc21 returned CHX counter 44.2* and Shiga inhibitor 86.9*.
Screening COC(=O)c1ccc(NC(=S)N2CCCC2)cc1 returned CHX counter 8.2 and Shiga inhibitor 25.9.
Screening O=C(c1nc2ccccc2s1)N1CCSCC1 returned CHX counter 29.2*, Shiga inhibitor 134.7*, MARV entry inh 25.3% and LASV entry inh inconclusive.
For CN(C)S(=O)(=O)c1ccc2c(c1)nc(CCC(=O)Nc1ccc3c(c1)OCO3)n2C the results were CHX counter 9.6*, Shiga inhibitor 48.0*, MARV entry inh -13.1% and LASV entry inh 3.2%.
CCCCOc1cccc(-c2nnc(NC(=O)CSc3ccc(C)cc3)s2)c1 was read as CHX counter 3.5, Shiga inhibitor 9.8, MARV entry inh 1.6% and LASV entry inh 0.316µM*.
Screening NC(=O)CC(NC(=O)Cc1ccc(Br)cc1)c1ccc(N2CCC(N3CCCCC3)CC2)c([N+](=O)[O-])c1 (centres undefined) returned CHX counter -3.8 and Shiga inhibitor -8.4.

Compound activity from PubChem.
